From PubChem BioAssay (NCATS)
A number with no mark means an inactive call. Results filed as inconclusive are left out. Calls of active or inactive are those of the source. Unless noted, calls follow the shape of the dose curve; as a rule, active = well fitted curve in either direction with a large enough effect (not every such curve was filed as active); inconclusive = small, poorly fitted or top-dose-only effect, or another doubt; inactive = flat fitted curve, though single readings scatter.

What was measured:
[1] = biological target: Lysosomal acid glucosylceramidase (Homo sapiens) (UniProt P04062); assay: Glucocerebrosidase-p2 (AID 348; in the data active = potency below about 10 µM; also: potency is read from the fitted curve at half-maximal effect); conditions: purified GBA, blue fluorogenic substrate, 40 min
Method in brief: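 Normal human glucocerebrosidase (0.2 nM) with blue fluorogenic substrate (80 uM final) in citrate/phosphate pH 5.9 with 10mM sodium taurocholate, 0.01% tween-20; 40 min RT, NaOH/glycine stop; fluorescence Ex 365/Em 440; AC50 from a titration from 0.6 nM upwards.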

[2] = AP1 Signaling Pathway (AID 357); conditions: ME-180 AP-1-bla reporter, EGF-induced, beta-lactamase ratio, 5 h; at 7.69 µM (top of the series) unless noted;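 also: ME-180 reporter cells stimulated with EGF at its EC50 level; % is scaled to controls: 0 for no effect and ±100 for the full control effect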
Method in brief: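 Beta-lactamase reporter under AP-1 response element, ME-180 background. Stimulus: EC50 EGF. Compound exposure 5 h, 37 °C. Detection: CCF4, 2.5 h RT, 460/530 nm. Values: AC50 from titration.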

[3] = biological target: Cytochrome P450 1A2 (Homo sapiens) (UniProt P05177); assay: p450-cyp1a2 (AID 410; calls by dose curve; also: potency is read from the fitted curve at half-maximal effect;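 as to activity change, negative = inhibition: -100% = full effect of reference inhibitor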); conditions: recombinant CYP1A2, luciferin-ME demethylation, luminescence; series mostly up to 11.4 µM
Method in brief: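 O-Demethylation of luciferin 6' methyl ether by human CYP1A2 is monitored as luciferase luminescence. Substrate sits at Km (100uM); enzyme is 20nM. Values are scaled to 57 uM furafylline as maximal inhibition.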

[4] = NFAT Signaling Pathway (AID 444); conditions: Jurkat NFAT-bla M1, carbachol, beta-lactamase ratio, 5 h; at 7.69 µM (top of the series) unless noted;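 also: carbachol stimulus at about its EC50 of 1 µM final; % is scaled to controls: 0 for no effect and ±100 for the full control effect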
Method in brief: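 Read-out: CCF4 FRET ratio (460 nm/530 nm) after 1 h RT dye loading, used for %activity and AC50 from titration series. Cells: Jurkat NFAT-β-lactamase/M1 line, treated with compound plus 1 uM carbachol for 5 h, 37 °C.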

[5] = Stat Signaling Pathway (AID 446); conditions: ME-180 (cervical carcinoma) SIE beta-lactamase reporter, IL-6 stimulated, 5 h; at 7.69 µM (top of the series) unless noted;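 also: ME-180 cervical cancer cells given 40 pM IL-6 alongside compound; SIE-controlled beta-lactamase reporter measured as 460/530 nm FRET emission ratio; % is scaled to controls: 0 for no effect and ±100 for the full control effect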
Method in brief: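 Overnight-plated ME-180 cells bearing a STAT Inducible Element beta-lactamase reporter; 5 h co-exposure to compound and 40 pM IL-6; values normalized to 300 pM IL-6 and 125 nM JAK inhibitor controls.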

[6] = biological target: Glucocorticoid receptor (Homo sapiens) (UniProt P04150); assay: GR-GFP Redistribution (AID 450;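 active = compounds whose dose series gives a full or clear partial fitted curve of increased nuclear translocation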; also: potency is read from the fitted curve at half-maximal effect); conditions: U2OS GR-GFP nuclear translocation, laser cytometry, 2 h
[7] = biological target: Glucocorticoid receptor (Homo sapiens) (UniProt P04150); assay: GR-EFC Redistribution (AID 451; calls by dose curve; also: potency is read from the fitted curve at half-maximal effect); conditions: CHO-K1 GR-EFC translocation, beta-gal luminescence, 2 h
Method in brief: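 Translocation of GR-ED fusion to nuclear EA restores b-gal, read by luminescence after 1 h room-temperature detection. Engineered CHO-K1 biosensor cells, 1,000/well, exposed 2 h at 37 C to titrations up to 46 uM final.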

[8] = biological target: Mitogen-activated protein kinase 10 (Mus musculus) (UniProt Q61831); assay: JNK3 AlphaScreen Assay (AID 530); conditions: JNK3 lysate, c-Jun phosphorylation; series mostly up to 57.1 µM;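 also: kinase came from lysate of stimulated human HepG2 cells; signal reports phosphorylation of biotinylated GST-cJun 1-79 at Ser73 with 10 µM ATP; % is scaled to controls: 0 for no effect and ±100 for the full control effect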
Method in brief: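 qHTS titrations with 15 min compound pre-incubation before adding ATP (10 uM final). Read-out: AlphaScreen of Ser73-phosphorylated biotin-GST-cJun using HepG2 lysate JNK3 activated by IL-1β and TNFα.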

[9] = biological target: 3',5'-cyclic-AMP phosphodiesterase 4B (Homo sapiens) (UniProt Q07343); assay: qHTS Assay for Inhibitors of PDE-IV (AID 607; active = well fitted activation curve with a large enough effect in the main read-out, with a control signal flat, not every such curve was filed as active; also: % of control where 0% means no effect); conditions: HEK293 ACTOne CNG channel cells, membrane potential fluorescence; series mostly up to 22.9 µM
Method in brief: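 Live HEK293 cells with a modified cyclic nucleotide-gated (CNG) channel report intracellular cAMP via membrane-potential dye fluorescence (ex 535/em 590 nm). Endogenous PDE-IV was targeted. Compounds were tested at up to 22.9 uM final; RO 20-1724 100 uM served as control.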

[10] = biological target: Cytochrome P450 2D6 (Homo sapiens) (UniProt P10635); assay: qHTS Assay for Inhibitors and Substrates of Cytochrome P450 2D6 (AID 891; active = well fitted curve in the direction sought with a large enough effect; an effect the other way counts as inactive or inconclusive; also: potency is read from the fitted curve at half-maximal effect; nearly all actives have a fitted effect of over 60% in size); conditions: recombinant CYP2D6, luciferin-ME EGE luminescence; series mostly up to 11.4 µM
Method in brief: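 Luminescent read-out of luciferin formed by 5 nM human CYP2D6 demethylating 30 uM Luciferin-ME EGE (Km level) over 60 min at room temperature after NADPH regeneration addition. Data normalized to full inhibition by 1.43 uM quinidine.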

[11] = biological target: Luciferin 4-monooxygenase (Photinus pyralis) (UniProt P08659); assay: Biochemical firefly luciferase enzyme assay for NPC (AID 624030; active = well fitted curve in the direction sought with a large enough effect; an effect the other way counts as inactive or inconclusive;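 also: purified P. pyralis luciferase at 10 nM with luciferin and ATP substrate; 0% = DMSO and -100% = full luciferase inhibition by PTC124 control; nearly all actives have a fitted effect of over 70% in size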); conditions: purified P. pyralis luciferase, luminescence, 5 min; series mostly up to 58.6 µM
Method in brief: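 Direct inhibition of firefly luciferase enzyme (10 nM final, 50 mM Tris Acetate) assessed by luminescence within 5 minutes. Percent activity scaled between DMSO and PTC124 positive control, with concentration-effect curves classified by fit quality and response.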

[12] = biological target: Cytochrome P450 2C19 (Homo sapiens) (UniProt P33261); assay: qHTS Assay for Inhibitors and Substrates of Cytochrome P450 2C19 (AID 899; active = well fitted curve in the direction sought with a large enough effect; an effect the other way counts as inactive or inconclusive; also: % is scaled to controls: 0 for no effect and ±100 for the full control effect; nearly all actives have a fitted effect of over 60% in size); conditions: recombinant CYP2C19, luciferin-H EGE luminescence; series mostly up to 11.4 µM
Method in brief: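 Luminescence readout of luciferin formed from 10uM Luciferin-H EGE (KM level) by 5 nM CYP2C19 in 50mM KPO4. 60 min NADPH-driven reaction at 37C after 10 min compound preincubation; data scaled to 57uM ketoconazole inhibition.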

[13] = biological target: Cytochrome P450 3A4 (Homo sapiens) (UniProt P08684); assay: qHTS Assay for Inhibitors and Substrates of Cytochrome P450 3A4 (AID 884; active = well fitted curve in the direction sought with a large enough effect; an effect the other way counts as inactive or inconclusive; also: potency is read from the fitted curve at half-maximal effect; nearly all actives have a fitted effect of over 50% in size); conditions: recombinant CYP3A4, Luciferin-PPXE luminescence; series mostly up to 57.1 µM
Method in brief: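 Luminescent readout of luciferin produced by CYP3A4 (20 nM) dealkylation of Luciferin-PPXE, 25 uM (its KM). NADPH-driven reaction ran 60 min at RT after 10 min compound preincubation; data scaled to 57 uM ketoconazole as 100% inhibition.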

[14] = biological target: Cytochrome P450 3A4 (Homo sapiens) (UniProt P08684); assay: qHTS Assay for Activators of Cytochrome P450 3A4 (AID 885; active = well fitted curve in the direction sought with a large enough effect; an effect the other way counts as inactive or inconclusive; also: nearly all actives have a fitted effect of over 65% in size); conditions: recombinant CYP3A4, Luciferin-PPXE luminescence, 60 min; series mostly up to 57.1 µM
Method in brief: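 Using 20nM recombinant human CYP3A4 in potassium phosphate (200mM), substrate Luciferin-PPXE at 25uM, luminescent luciferin detection followed a 60-min RT NADPH reaction; data scaled to 57 uM ketoconazole.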

Sequence of 3',5'-cyclic-AMP phosphodiesterase 4B (Homo sapiens) (Q07343 whole entry, looked up): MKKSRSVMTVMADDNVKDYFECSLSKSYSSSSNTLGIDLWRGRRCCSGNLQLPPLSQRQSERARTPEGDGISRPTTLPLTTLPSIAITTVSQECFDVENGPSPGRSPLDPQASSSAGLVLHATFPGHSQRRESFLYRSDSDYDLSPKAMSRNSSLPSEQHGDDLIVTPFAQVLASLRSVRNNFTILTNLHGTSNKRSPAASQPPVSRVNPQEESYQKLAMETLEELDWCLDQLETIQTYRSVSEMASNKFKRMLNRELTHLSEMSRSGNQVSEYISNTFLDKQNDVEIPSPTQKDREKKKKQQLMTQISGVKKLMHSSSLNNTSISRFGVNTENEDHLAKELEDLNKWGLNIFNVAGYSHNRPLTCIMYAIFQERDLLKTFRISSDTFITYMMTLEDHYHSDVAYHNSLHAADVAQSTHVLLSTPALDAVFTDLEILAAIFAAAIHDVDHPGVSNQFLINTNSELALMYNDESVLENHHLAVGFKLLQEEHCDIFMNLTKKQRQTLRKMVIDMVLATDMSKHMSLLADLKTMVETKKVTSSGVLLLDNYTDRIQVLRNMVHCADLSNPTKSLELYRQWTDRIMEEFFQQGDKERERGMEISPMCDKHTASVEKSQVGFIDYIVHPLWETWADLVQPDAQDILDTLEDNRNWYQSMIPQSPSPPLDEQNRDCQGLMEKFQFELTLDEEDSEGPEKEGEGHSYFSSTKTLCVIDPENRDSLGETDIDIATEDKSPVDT
Sequence of Glucocorticoid receptor (Homo sapiens) (P04150 whole entry, looked up, the tested form may be a part): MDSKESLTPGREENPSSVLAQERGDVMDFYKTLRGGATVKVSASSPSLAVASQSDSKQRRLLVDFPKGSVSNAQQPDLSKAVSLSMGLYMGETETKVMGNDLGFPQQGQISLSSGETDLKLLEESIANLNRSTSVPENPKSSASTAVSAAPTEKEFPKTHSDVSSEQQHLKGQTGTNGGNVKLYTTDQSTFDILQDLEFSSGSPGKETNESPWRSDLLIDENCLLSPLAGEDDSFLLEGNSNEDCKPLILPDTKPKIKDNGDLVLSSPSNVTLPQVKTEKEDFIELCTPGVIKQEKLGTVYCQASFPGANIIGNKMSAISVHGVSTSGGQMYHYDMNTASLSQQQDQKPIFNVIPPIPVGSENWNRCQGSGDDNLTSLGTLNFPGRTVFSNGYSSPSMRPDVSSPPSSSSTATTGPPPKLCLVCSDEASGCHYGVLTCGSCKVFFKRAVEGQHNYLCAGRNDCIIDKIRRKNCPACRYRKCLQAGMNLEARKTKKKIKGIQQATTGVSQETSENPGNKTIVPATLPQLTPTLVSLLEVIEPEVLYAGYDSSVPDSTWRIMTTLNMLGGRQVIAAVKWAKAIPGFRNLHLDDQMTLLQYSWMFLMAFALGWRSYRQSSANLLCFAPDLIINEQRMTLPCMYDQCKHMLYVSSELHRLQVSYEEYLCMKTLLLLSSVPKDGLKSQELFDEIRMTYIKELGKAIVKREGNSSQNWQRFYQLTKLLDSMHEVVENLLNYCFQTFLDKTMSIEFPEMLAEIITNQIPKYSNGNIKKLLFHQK
Sequence of Cytochrome P450 1A2 (Homo sapiens) (P05177 whole entry, looked up): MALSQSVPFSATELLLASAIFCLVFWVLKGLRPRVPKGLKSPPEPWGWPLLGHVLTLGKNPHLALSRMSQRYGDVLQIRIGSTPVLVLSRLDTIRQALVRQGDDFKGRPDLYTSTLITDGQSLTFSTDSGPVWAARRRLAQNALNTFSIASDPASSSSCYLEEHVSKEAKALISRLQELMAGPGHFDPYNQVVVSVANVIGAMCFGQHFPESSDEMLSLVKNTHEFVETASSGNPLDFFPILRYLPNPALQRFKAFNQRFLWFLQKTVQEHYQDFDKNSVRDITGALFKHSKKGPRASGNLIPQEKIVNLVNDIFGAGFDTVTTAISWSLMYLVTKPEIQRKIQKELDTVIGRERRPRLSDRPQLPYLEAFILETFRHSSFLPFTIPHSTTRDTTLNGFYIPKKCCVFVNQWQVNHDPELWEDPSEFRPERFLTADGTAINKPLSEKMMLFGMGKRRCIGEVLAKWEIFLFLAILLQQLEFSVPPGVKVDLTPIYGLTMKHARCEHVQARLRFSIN
Sequence of Lysosomal acid glucosylceramidase (Homo sapiens) (P04062 whole entry, looked up): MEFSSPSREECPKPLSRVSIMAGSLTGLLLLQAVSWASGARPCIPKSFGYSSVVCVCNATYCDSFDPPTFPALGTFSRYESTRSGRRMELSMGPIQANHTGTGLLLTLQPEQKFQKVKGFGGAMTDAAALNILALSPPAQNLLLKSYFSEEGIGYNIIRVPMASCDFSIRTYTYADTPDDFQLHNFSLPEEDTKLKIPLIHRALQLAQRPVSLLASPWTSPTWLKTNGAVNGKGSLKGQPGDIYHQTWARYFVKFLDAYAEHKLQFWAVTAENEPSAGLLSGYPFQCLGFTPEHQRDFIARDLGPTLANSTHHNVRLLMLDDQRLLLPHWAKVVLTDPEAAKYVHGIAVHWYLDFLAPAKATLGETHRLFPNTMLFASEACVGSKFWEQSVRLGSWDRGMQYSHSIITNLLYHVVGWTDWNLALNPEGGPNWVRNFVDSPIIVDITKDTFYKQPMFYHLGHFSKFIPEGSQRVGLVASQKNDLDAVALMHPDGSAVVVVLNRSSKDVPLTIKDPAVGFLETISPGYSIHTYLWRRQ
Sequence of Cytochrome P450 3A4 (Homo sapiens) (P08684 whole entry, looked up): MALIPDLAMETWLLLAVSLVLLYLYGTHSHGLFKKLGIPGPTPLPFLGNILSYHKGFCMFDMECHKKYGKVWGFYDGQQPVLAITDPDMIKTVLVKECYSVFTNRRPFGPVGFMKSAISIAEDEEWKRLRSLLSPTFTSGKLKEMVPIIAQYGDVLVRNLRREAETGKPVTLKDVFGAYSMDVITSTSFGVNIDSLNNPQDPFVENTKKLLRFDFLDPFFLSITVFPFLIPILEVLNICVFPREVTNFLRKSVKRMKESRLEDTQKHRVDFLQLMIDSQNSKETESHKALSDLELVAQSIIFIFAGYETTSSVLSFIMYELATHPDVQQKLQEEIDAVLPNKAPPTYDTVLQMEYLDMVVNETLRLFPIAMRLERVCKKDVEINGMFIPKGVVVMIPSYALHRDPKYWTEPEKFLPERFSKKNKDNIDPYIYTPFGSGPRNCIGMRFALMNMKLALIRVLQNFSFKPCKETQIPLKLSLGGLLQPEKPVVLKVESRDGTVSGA
Sequence of Cytochrome P450 2C19 (Homo sapiens) (P33261 whole entry, looked up): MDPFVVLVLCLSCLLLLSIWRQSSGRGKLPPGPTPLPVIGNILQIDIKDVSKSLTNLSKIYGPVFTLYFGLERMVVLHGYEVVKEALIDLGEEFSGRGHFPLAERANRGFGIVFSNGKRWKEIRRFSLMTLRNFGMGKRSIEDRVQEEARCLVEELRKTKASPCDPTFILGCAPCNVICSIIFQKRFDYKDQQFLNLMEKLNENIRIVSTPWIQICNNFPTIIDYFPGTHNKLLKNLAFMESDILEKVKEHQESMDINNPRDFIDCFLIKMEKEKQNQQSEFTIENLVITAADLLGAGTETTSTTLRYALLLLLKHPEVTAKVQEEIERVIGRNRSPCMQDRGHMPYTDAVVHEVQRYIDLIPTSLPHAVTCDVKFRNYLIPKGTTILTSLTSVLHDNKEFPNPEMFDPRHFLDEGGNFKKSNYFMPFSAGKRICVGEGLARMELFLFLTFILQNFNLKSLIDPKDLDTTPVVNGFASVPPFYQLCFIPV
Sequence of Luciferin 4-monooxygenase (Photinus pyralis) (P08659 whole entry, looked up): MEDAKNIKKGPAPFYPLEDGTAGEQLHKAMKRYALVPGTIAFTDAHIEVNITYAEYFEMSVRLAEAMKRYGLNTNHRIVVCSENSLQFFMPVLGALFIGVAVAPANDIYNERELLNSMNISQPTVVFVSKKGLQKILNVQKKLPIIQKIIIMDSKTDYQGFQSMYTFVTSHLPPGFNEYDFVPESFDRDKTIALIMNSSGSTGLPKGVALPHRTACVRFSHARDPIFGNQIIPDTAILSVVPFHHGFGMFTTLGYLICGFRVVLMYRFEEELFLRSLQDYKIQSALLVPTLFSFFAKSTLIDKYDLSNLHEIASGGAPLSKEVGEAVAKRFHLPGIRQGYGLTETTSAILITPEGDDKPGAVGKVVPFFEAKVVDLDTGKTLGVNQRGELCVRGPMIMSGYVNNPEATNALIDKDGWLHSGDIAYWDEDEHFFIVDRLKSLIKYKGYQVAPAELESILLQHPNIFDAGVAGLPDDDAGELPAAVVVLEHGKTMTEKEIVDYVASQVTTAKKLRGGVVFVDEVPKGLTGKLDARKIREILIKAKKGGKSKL
Sequence of Cytochrome P450 2D6 (Homo sapiens) (P10635 whole entry, looked up): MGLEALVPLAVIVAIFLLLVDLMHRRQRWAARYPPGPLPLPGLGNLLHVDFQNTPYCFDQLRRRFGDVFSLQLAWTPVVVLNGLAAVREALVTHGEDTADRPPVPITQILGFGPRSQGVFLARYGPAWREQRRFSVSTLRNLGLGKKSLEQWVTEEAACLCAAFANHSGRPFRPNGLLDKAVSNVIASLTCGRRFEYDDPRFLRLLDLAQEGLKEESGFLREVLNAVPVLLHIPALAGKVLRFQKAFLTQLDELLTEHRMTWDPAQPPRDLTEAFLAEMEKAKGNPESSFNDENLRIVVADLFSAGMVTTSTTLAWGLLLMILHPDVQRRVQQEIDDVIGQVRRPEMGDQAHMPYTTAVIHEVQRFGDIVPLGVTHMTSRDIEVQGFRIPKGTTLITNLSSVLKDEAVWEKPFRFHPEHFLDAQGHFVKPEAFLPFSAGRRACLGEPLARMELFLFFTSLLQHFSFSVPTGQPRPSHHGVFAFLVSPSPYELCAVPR

## c1ccc(CCN2CCCCCC2)nc1
[1]
  Potency: > 11.4 µM
[2]
  activity change, negative = inhibition: -1.84%
[3]
  Potency: inactive
[4]
  activity change, negative = inhibition: -10.4%
[5]
  activity, negative = inhibition: 3.27%
[6]
  Potency: > 46 µM
[7]
  Potency: > 9.22 µM
[8]
  activity change, negative = inhibition: 4.35% [at 11.4 µM]
[9]
  outcome: inactive

## c1ccc2c(c1)Sc1ccccc1N2C[C@H]1CN2CCC1CC2
[1]
  Potency: > 11.4 µM
[2]
  activity change, negative = inhibition: 24.9%
[3]
  Potency: inactive
[4]
  activity change, negative = inhibition: -73.4% (active)
[5]
  activity, negative = inhibition: 9.78%
[6]
  Potency: > 46 µM
[7]
  Potency: > 9.22 µM
[8]
  activity change, negative = inhibition: 3.89% [at 11.4 µM]
[9]
  outcome: inactive
[10]
  Potency: 0.398 µM (active)
[11]
  outcome: inactive

## C[C@@]12CC[C@H](O[C@@H]3O[C@H](CO)[C@@H](O)[C@H](O)[C@@H]3O)C[C@@H]1CC[C@H]1[C@H]2CC[C@@]2(C)[C@@H](C3=CCOC3=O)CC[C@]12O
[1]
  Potency: > 11.4 µM
[2]
  activity change, negative = inhibition: -9.15%
[3]
  Potency: inactive
[4]
  activity change, negative = inhibition: 2.85%
[5]
  activity, negative = inhibition: 12.3%
[6]
  Potency: > 46 µM
[7]
  Potency: > 9.22 µM
[8]
  activity change, negative = inhibition: 8.37% [at 11.4 µM]
[9]
  outcome: inactive

## O[C@H](CN1CC1)[C@@H](O)CN1CC1
[1]
  Potency: > 11.4 µM
[2]
  activity change, negative = inhibition: 10.5%
[3]
  Potency: inactive
[4]
  activity change, negative = inhibition: -21.2%
[5]
  activity, negative = inhibition: 2.88%
[6]
  Potency: > 46 µM
[7]
  Potency: > 9.22 µM
[8]
  activity change, negative = inhibition: 2.9% [at 11.4 µM]
[9]
  outcome: inactive

## NC[C@@H](O)CSP(=O)(O)O
[1]
  Potency: > 11.4 µM
[2]
  activity change, negative = inhibition: -1.23%
[3]
  Potency: inactive
[4]
  activity change, negative = inhibition: -18.7%
[5]
  activity, negative = inhibition: 2.46%
[6]
  Potency: > 46 µM
[7]
  Potency: > 9.22 µM
[8]
  activity change, negative = inhibition: -5.07% [at 11.4 µM]
[9]
  outcome: inactive

## O=P(O)(O)CCP(=O)(O)O
[1]
  Potency: > 11.4 µM
[2]
  activity change, negative = inhibition: -10.9%
[3]
  Potency: inactive
[4]
  activity change, negative = inhibition: 7.15%
[5]
  activity, negative = inhibition: 11.8%
[6]
  Potency: > 46 µM
[7]
  Potency: > 9.22 µM
[8]
  activity change, negative = inhibition: -1.32% [at 11.4 µM]
[9]
  outcome: inactive

## [N-]=[N+]=CC(=O)CC[C@H](N)C(=O)O
[1]
  Potency: > 11.4 µM
[2]
  activity change, negative = inhibition: 6.38%
[3]
  Potency: inactive
[4]
  activity change, negative = inhibition: -6.88%
[5]
  activity, negative = inhibition: 6.39%
[6]
  Potency: > 46 µM
[7]
  Potency: > 9.22 µM
[8]
  activity change, negative = inhibition: 31.7% [at 11.4 µM]
[9]
  outcome: inactive

## NCCc1ccc(S(=O)(=O)O)cc1[N+](=O)[O-]
[1]
  Potency: > 11.4 µM
[2]
  activity change, negative = inhibition: -10.6%
[3]
  Potency: inactive
[4]
  activity change, negative = inhibition: -27.3%
[5]
  activity, negative = inhibition: 1.75%
[6]
  Potency: > 46 µM
[7]
  Potency: > 9.22 µM
[8]
  activity change, negative = inhibition: 10.9% [at 11.4 µM]
[9]
  outcome: inactive

## CC(C)c1nccn1Cc1ccc(Cl)cc1Cl
[1]
  Potency: > 11.4 µM
[2]
  activity change, negative = inhibition: -14.8%
[3]
  Potency: inactive
[4]
  activity change, negative = inhibition: -21%
[5]
  activity, negative = inhibition: 1.75%
[6]
  Potency: > 46 µM
[7]
  Potency: > 9.22 µM
[8]
  activity change, negative = inhibition: -0.456% [at 11.4 µM]
[9]
  outcome: inactive

## O=C(O)[C@@H](O)[C@@H](O)[C@@H]1[O][Sb][O][C@@H]1CO
[1]
  Potency: > 11.4 µM
[2]
  activity change, negative = inhibition: 4.54%
[3]
  activity change, negative = inhibition: -5.1% [at 2.29 µM]
[4]
  activity change, negative = inhibition: 5.74%
[5]
  activity, negative = inhibition: 1.94%
[6]
  Potency: > 46 µM
[7]
  Potency: > 9.22 µM
[8]
  activity change, negative = inhibition: 1.63% [at 11.4 µM]
[9]
  outcome: inactive

## NC(=O)c1ccc(C(=O)Nc2ccc([As](=O)(O)O)cc2)cc1
[1]
  Potency: > 11.4 µM
[2]
  activity change, negative = inhibition: -1.92%
[3]
  activity change, negative = inhibition: -13.8% [at 2.29 µM]
[4]
  activity change, negative = inhibition: 26.9%
[5]
  activity, negative = inhibition: 5.04%
[6]
  Potency: > 46 µM
[7]
  Potency: > 9.22 µM
[8]
  activity change, negative = inhibition: 1.99% [at 11.4 µM]
[9]
  outcome: inactive

## COC(=O)[C@H]1C(=O)[C@H](C(=O)OC)[C@@H]2CC[C@H]1N2C
[1]
  Potency: > 11.4 µM
[2]
  activity change, negative = inhibition: 12.9%
[3]
  Potency: 0.794 µM (active)
[4]
  activity change, negative = inhibition: 11.3%
[5]
  activity, negative = inhibition: 7.99%
[6]
  Potency: > 46 µM
[8]
  activity change, negative = inhibition: 4.63% [at 11.4 µM]
[9]
  outcome: inactive

## COc1ccc(C(=O)O[C@H]2CC[C@@]3(C)[C@H]4CC[C@H]5[C@]3(C[C@]3(O)[C@H]6CN7C[C@H](C)CC[C@H]7[C@](C)(O)[C@]6(O)[C@H](O)C[C@]53O)O[C@]24O)cc1OC
[1]
  Potency: > 11.4 µM
[2]
  activity change, negative = inhibition: 1.14%
[3]
  activity change, negative = inhibition: -20.9% [at 2.29 µM]
[4]
  activity change, negative = inhibition: -1.26%
[5]
  activity, negative = inhibition: -2.58%
[6]
  Potency: > 46 µM
[7]
  Potency: > 9.22 µM
[8]
  activity change, negative = inhibition: -0.646% [at 11.4 µM]
[9]
  outcome: inactive
[12]
  Potency: inactive

## Nc1ccc(S(=O)(=O)c2ccc(NCN3C(=O)NC(=O)C(=O)C3=O)cc2)cc1
[1]
  Potency: > 11.4 µM
[2]
  activity change, negative = inhibition: -11.3%
[3]
  Potency: inactive
[4]
  activity change, negative = inhibition: 14.2%
[5]
  activity, negative = inhibition: -4.49%
[6]
  Potency: > 46 µM
[7]
  Potency: > 9.22 µM
[8]
  activity change, negative = inhibition: 1.4% [at 11.4 µM]
[9]
  outcome: inactive
[13]
  Potency: 2 µM (active)
[14]
  activity change, positive = activation: -78% [at 11.4 µM]
[12]
  Potency: inactive
